Screening results: PubChem, several laboratories
CCHF vOTU inh: CCHFV vOTU protease inhibitors, primary screen, biochemical, Pep-AMC substrate, fluorescence | Crimean-Congo hemorrhagic fever virus L polyprotein viral ovarian tumor (vOTU) protease … | inhibition, % at 11.5 µM | hit rate 0.55% among 370,000 | AID 651958, 2012; in the data active = inhibition above about 30%; also: 0% = vehicle wells with enzyme and 100% = no enzyme wells
PrPC TRFRET: inhibitors of human cell surface prion protein PrPC, primary screen, cell-based, TR-FRET | TR-FRET read-out | inhibition, % at 13.8 µM | hit rate 0.43% among 370,000; in the data active = inhibition above about 24%; also: 0% = median of the test wells and 100% = reference compound wells
Yp Topo-I inh: Yersinia pestis topoisomerase I inhibitors, primary screen, biochemical, cleavage product accumulation, plate reader, single point; DNA topoisomerase I (Yersinia pestis CO92); Y. pestis Topo-I cleavage product accumulation; activity, % at 10 µM; hit rate 0.064% among 360,000; AID 504884, 2011; in the data active = activity above about 50%, passing the limit was not always enough
Vc quorum ag: inducers of Vibrio cholerae quorum light production without autoinducers, primary screen, BH1578 luxS cqsA deficient, single point; V. cholerae BH1578 lux reporter, luminescence, 6 h; activation, % at 18.7 µM; hit rate 0.16% among 350,000; in the data active = activation mostly above about 9.7%, no sharp cut-off
PrPC confirm: confirmation of inhibitors of cell surface human prion protein, confirmation, cell-based, TR-FRET. inhibition, % at 13.8 µM. shares compounds with PrPC TRFRET. cell surface PrPC level. hit rate 65% among 1,500; in the data active = inhibition above about 25%
LD9 cytotox: cytotoxicity in LD9 cells, cytotoxicity control for cell surface PrPc inhibitor project, cell-based, luminescence, high throughput. inhibition, % at 13.8 µM. luminescence viability. shares compounds with PrPC TRFRET. AID 743201, 2013. hit rate 29% among 1,500; in the data active = inhibition above about 9.5%
Numbers without * were called inactive; i = inactive; ? = inconclusive; nt = not tested or not shown. A selection: hits, their analogues and other compounds. The true share with any hit is near 1.1%.

SMILES	CCHF vOTU inh	PrPC TRFRET	Yp Topo-I inh	Vc quorum ag	PrPC confirm	LD9 cytotox
Cc1ccc(N(C(=O)CCC(=O)Nc2cc(C)on2)C(C(=O)NC2CCCC2)c2ccncc2)cc1 (stereo not drawn)	20.4	6.2	1.9	-2.0	nt	nt
Cc1cc2cc(CNC(=O)C3CCCC3)ccc2n1C	-2.1	44.3*	24.3	i	4.7	-2.9
CC1=CC(=C(C#N)C#N)C=C(C)N1CCN1CCN(C(=O)Nc2cccc(Cl)c2)CC1	9.5	3.4	3.8	i	nt	nt
Cc1ccc(N2C(N)=C(C#N)C(c3cccnc3)C3=C2CCCC3=O)cc1 (stereo not drawn)	9.0	1.6	6.3	i	nt	nt
COc1ccc([N+](=O)[O-])c(S(=O)(=O)c2ccccc2)n1	2.0	52.4*	-5.5	i	-4.3	94.9*
CNNC(=S)Nc1cccc(C(F)(F)F)c1	20.1	61.8*	3.9	0.0	-1.2	-6.0
Cc1cccc(CN(C)CCc2ccccn2)c1	0.3	-3.0	13.4	i	nt	nt
CCOC(=O)C1CCN(C(=O)c2cccc(NS(=O)(=O)c3ccc(Br)cc3)c2)CC1	6.6	4.1	14.6	-0.4	nt	nt
O=C(CSc1ccccc1)NCCc1ccccc1	9.8	-0.8	-4.3	-0.2	nt	nt
COC(/C=C/Nc1ccc(Cl)cc1)=C(C#N)C#N	-13.4	-1.7	3.3	0.3	nt	nt
CSc1nc2ccc(NC(=O)c3cccs3)cc2s1	3.8	25.5*	-11.0	-5.6	24.8*	-0.3
CN(C)c1ccc(CC(=O)N2CCCC(c3cc(C(=O)Nc4ccc(F)c(Cl)c4)no3)C2)cc1 (stereo not drawn)	15.5	26.6*	12.4	0.9	19.2	9.1
OCC1(Cc2ccc(F)cc2)CCCN(Cc2ccc(F)cc2Cl)C1 (stereo not drawn)	4.6	-0.1	20.7	-0.2	nt	nt
Cc1ccc(CNC(=O)c2cc(=O)c3ccccc3o2)cc1	-4.4	-3.8	8.3	-3.1	nt	nt
Cc1onc(-c2ccccc2)c1NC(=O)Nc1ccc(OC(F)F)cc1	-11.0	7.1	-10.5	i	nt	nt
C[n+]1cc2c3c(ccc2c2ccc4cc5c(cc4c21)OCO5)OCO3	0.2	86.9*	nt	nt	100.5*	98.8*
CC(C)CC(NC(=O)CCCNC(=O)CCC(=O)OC1O[C@H]2OC3(C)CC[C@H]4[C@H](C)CCC(C1C)C24OO3)C(=O)O (stereo partly drawn)	-1.5	28.0*	-4.9	i	37.8*	19.6*
O=C(Nc1nnc(-c2ccccc2)o1)c1cccc(N2C(=O)CCC2=O)c1	1.3	-1.2	3.6	-2.6	nt	nt
O=C(NCc1cccc(Cl)c1)c1cc(COc2ccc3ncccc3c2)on1	-8.9	24.6*	25.4	i	25.8*	15.0*
COc1ccc2[nH]c3c(c2c1)CCN1C(=O)C(CC(=O)NCC24CC5CC(CC(C5)C2)C4)C[C@H](C(=O)N2CCOCC2)[C@@]31CCC1CCCC1 (stereo partly drawn)	-5.2	-0.4	34.9	-0.7	nt	nt
O=C(NNC(=O)C(c1ccccc1)c1ccccc1)c1ccccn1	11.4	34.2*	-9.1	0.3	22.7	43.0*
COc1ccc(C2C(C(=O)N3CCN(C)CC3)c3cc(OC)c(OC)cc3C(=O)N2C)cc1 (stereo not drawn)	11.7	8.0	-1.4	-0.2	nt	nt
CCOC(=O)[C@]12Cc3cc(OC)ccc3[C@H]1N(C1CCCCC1)C(=O)c1ccccc12	9.9	26.4*	nt	nt	41.6*	95.1*
CCN(C[C@H]1N[C@@](C)(C(=O)OC)[C@H]2C(=O)N(C)C(=O)[C@@H]12)S(=O)(=O)c1ccc(C(F)(F)F)cc1	10.1	4.7	-2.9	i	nt	nt
Cc1cc(C(=O)CSc2nnc(Cc3ccccc3)o2)c(C)n1Cc1ccc2c(c1)OCO2	0.5	4.7	20.0	-0.3	nt	nt
SMILES	CCHF vOTU inh	PrPC TRFRET	Yp Topo-I inh	Vc quorum ag	PrPC confirm	LD9 cytotox
CCOC(=O)C1CCN(C(c2cccnc2)c2c(NC(=O)c3ccco3)sc(C)c2C)CC1 (stereo not drawn)	4.9	2.6	-2.0	-0.3	nt	nt
O=C(NCc1ccc(Cl)cc1)c1cccc(NC(=O)c2ccccc2)c1	4.1	31.5*	11.4	4.5	27.3*	-1.6
Cc1cc(O)c(C(C)C)cc1C1(c2cc(C(C)C)c(O)cc2C)OC(=O)c2ccccc21	9.2	25.1*	0.8	-0.6	15.8	-7.0
CC[C@H](CO)Nc1nc(Nc2cccc(Cl)c2)c2ncn(C(C)C)c2n1	13.5	24.7*	2.0	1.2	19.8	11.3*
Cc1cc(-c2cccc(Br)c2)c(C#N)c(N)n1	-16.4	43.5*	1.0	1.5	42.5*	1.4
O=C(Nc1ccc2c(c1)OCO2)c1cc(C2CCCN(C(=O)C3CCCCC3)C2)on1 (stereo not drawn)	6.0	33.3*	22.4	-4.5	24.3	-4.4
CN1CCN(C(=O)c2cccc(NS(=O)(=O)c3ccc(Br)cc3)c2)CC1	-2.7	2.8	2.3	7.1	nt	nt
COc1ccc(CNc2nc3ccccc3n2CCN2CCCCC2)cc1	-2.6	5.4	3.8	-0.7	nt	nt
Cc1c(C(=O)NCc2ccccn2)oc2c(Cl)cccc12	13.7	-5.8	5.5	0.4	nt	nt
O=C(Cc1cccs1)Nc1nc(-c2ccc(F)cc2F)cs1	10.6	26.2*	-0.3	i	15.7	-7.3
Cc1nnc(SCc2nc3sc4c(c3c(=O)[nH]2)CCCC4)n(N)c1=O	-10.8	6.8	nt	nt	nt	nt
CCOC(=O)CSc1nc(Cc2ccccc2)nc2ccccc12	-2.0	64.4*	?	i	88.9*	-0.6
Brc1ccc(-c2nnc3sc(CNC4CCCC4)cn23)cc1	1.0	46.0*	3.4	-0.2	57.6*	-2.7
Cc1cc(C)nc(SCC(=O)Nc2ccnc3ccccc23)n1	11.7	45.7*	6.2	-0.1	43.2*	16.3*
COc1ccc2sc3ccccc3c(=O)c2c1OC	1.2	29.0*	-5.1	i	38.1*	-6.6
CCc1c(C)nc(N)nc1N1N=C1SCC(N)=O	24.3	26.0*	3.7	-0.2	25.5*	-3.0
O=S(=O)(CCN1CCN(c2ccccc2O)CC1)c1cc(Cl)ccc1Cl	-9.0	35.8*	5.8	-1.4	2.9	-2.0
C=CCNC(=S)/N=c1\sccn1C	-1.2	0.6	6.9	i	nt	nt
O=C(CSc1ncnc2ccccc12)NCCCO	-1.1	36.1*	-1.2	-0.5	31.7*	-6.9
C[C@H]1CN(S(=O)C(C)(C)C)[C@H](CCO)/C1=C\c1ccccc1 (stereo partly drawn)	-0.7	-1.6	4.1	i	nt	nt
COc1ccc(C[C@H]2NC[C@H](O)[C@H]2OC(C)=O)cc1	8.6	88.7*	3.2	i	102.0*	47.5*
CCCCNC(=O)CSc1nc(CCC)nc2ccccc12	7.7	46.0*	12.9	-0.5	59.1*	-6.4
Brc1cc(Br)c2nc3c(cc2c1)CCC3	11.2	26.3*	0.4	-1.1	71.0*	0.9
